Bioassay records deposited in PubChem by National Center for Advancing Translational Sciences (NCATS).
WRN helicase inh = inhibitors of human WRN helicase | Q14191 | WRN helicase unwinding, fluorescent forked duplex, kinetic | Potency, µM (highest dose often 114 µM), inactives show at the top dose activity change, negative = inhibition, most hits filed as inhibitors | hit rate 0.46% among 360,000 | AID 651768; further: on the % scale 0 is the no-effect control and ±100 the full control effect; nearly all actives have a fitted effect of over 55% in size
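WRN at 20 nM final was preincubated with compound for 15 min at room temperature; reaction started with 100 nM forked duplex oligonucleotide carrying fluorophore and quencher plus 2 mM ATP (final). Unwinding followed kinetically by red fluorescence (ex 525/em 598 nm).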
FEN1 inhibitor = human FEN1 inhibition. P39748. Recombinant FEN1 flap cleavage, fluorescence, 15 min. Potency, µM (titrated, usually from 114 µM), without a hit: top-dose activity change, negative = inhibition, usual class: inhibitors. hit rate 0.35% among 390,000. AID 588795; further: on the % scale 0 is the no-effect control and ±100 the full control effect; nearly all actives have a fitted effect of over 65% in size
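Potency values derive from four-parameter Hill fits of normalized qHTS data. The reaction used 10 nM FEN1 preincubated 15 min at room temperature with compound, then 50 nM DNA substrate, read at 0 and 15 min.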
Pol kappa inh-1 = DNA polymerase kappa (human) inhibition; Q9UBT6; purified Pol kappa, fluorescent DNA synthesis assay, 10 min; Potency, µM (top dose mostly 107 µM), for the others: at the top dose activity, negative = inhibition, hits mostly inhibitors; hit rate 0.53% among 400,000; AID 588579; further: on the % scale 0 is the no-effect control and ±100 the full control effect
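Activity was followed as the change in fluorescence between reads at 0 and 10 min after starting the reaction with 50 nM substrate. Beforehand, 10 nM polymerase had been preincubated with compound for 15 min at room temperature.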
POLI inh = inhibitors of human DNA polymerase iota. Pol iota fluorescent replication assay, 10 min. AID 588590. Q9UNA4. Potency, µM (titrated, usually from 115 µM), for the others: at the highest dose activity, negative = inhibition, actives largely listed as inhibitors. hit rate 1% among 390,000
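Pol iota at 10 nM preincubated 15 min with compounds at room temperature; reaction started with fluorescent substrate, 50 nM final. Fluorescence read kinetically at 0 and 10 min; buffer-only wells as negative control.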
Pol eta inh-1 = blocks human DNA polymerase eta activity; recombinant Pol eta, fluorescent DNA replication assay; AID 588591; Potency, µM (top dose mostly 114 µM), for inactives: at the top dose activity change, negative = inhibition, actives largely listed as inhibitors; Q9Y253; hit rate 1.2% among 390,000; further: on the % scale 0 is the no-effect control and ±100 the full control effect
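Fluorescent replication assay: 50 nM final substrate added after a 15 min room-temperature compound preincubation with 10 nM enzyme. Signal taken at 0 min and again at 10 min.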
POLB inh = inhibitors of human DNA polymerase beta; P06746; Pol beta primer extension/strand displacement, fluorescence kinetic; Potency, µM (series often up to 114 µM), for inactives: at the highest dose activity change, negative = inhibition, hits mostly inhibitors; hit rate 1.3% among 340,000; AID 485314; further: on the % scale 0 is the no-effect control and ±100 the full control effect
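Homogeneous kinetic assay of primer extension and strand displacement by 10 nM Pol beta, preincubated 15 min at room temperature with compound before 50 nM substrate (final) was added. Read at 0 and 10 min; four-parameter Hill fit.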
TbPGK inh = TbPGK inhibition, hit validation. TbPGK coupled GAPDH assay, Kinase-Glo luminescence. shares compounds with Pol kappa inh-1. hit rate 79% among 500. Potency, µM (titrated, usually from 57.5 µM), without a hit: at the highest dose activity change, negative = inhibition, hits mostly inhibitors; further: on the % scale 0 is the no-effect control and ±100 the full control effect; nearly all actives have a fitted effect of over 65% in size
Pol iota confirm = Human Pol iota inhibitor confirmatory assay; shares compounds with Pol kappa inh-1; Pol iota primer extension, TAMRA/BHQ fluorescence; Potency, µM, usual class: inhibitors; hit rate 77% among 1,500
Pol kappa inh-2 = Pol kappa (human) inhibition, cherry-pick confirmation | shares compounds with Pol eta inh-1 | purified Pol-kappa, fluorescent strand-displacement substrate | Potency, µM, usual class: inhibitors | hit rate 76% among 920 | AID 720501
Pol eta inh-2 = confirmation of human DNA polymerase eta inhibitors. Pol eta primer extension, TAMRA/BHQ fluorescence, 10 min. Potency, µM, usual class: inhibitors. AID 720502. hit rate 64% among 2,600. shares compounds with Pol eta inh-1
The depositor's hits bear a star; ? = inconclusive; . = no result shown; [ ] = another dose, or the depositor's remark. Only some compounds are listed: those with a hit (about 2.4% of all), similar ones and a draw of the others. The call rests on the fitted dose curve; in most records, active means well fitted curve in the direction sought with a large enough effect; inconclusive means small, poorly fitted or top-dose-only effect, or another doubt; inactive means no such curve, though single readings can be large; an effect the other way counts as inactive or inconclusive. Potency means the concentration at half of the fitted maximal effect.

SMILES	WRN helicase inh	FEN1 inhibitor	Pol kappa inh-1	POLI inh	Pol eta inh-1	POLB inh	Pol iota confirm	Pol eta inh-2	others
CCn1c2ccccc2c2cc(NC(=O)COC(=O)c3ccc(NC(=O)CC#N)cc3)ccc21	?	?	22µM*	22µM*	?	.	?	60*
CCc1cc2c(=O)c(-c3nc4ccccc4n3C)coc2c(CN2CCCCC2)c1O	-12%	-16%	-2%[60.1 µM]	31%	3%	19%	.	.
Cc1nnc(SCC2=C(C(=O)O)N3C(=O)C(NC(=O)Cn4nc(C(F)F)cc4C)C3SC2)s1 (stereo unspecified)	-8%[11.6 µM]	-3%	?	16µM*	8.9µM*	?	.	27*	TbPGK inh=?
O=c1c(-c2cc(F)cc(F)c2)nc2cnc(N3CCOCC3)nc2n1Cc1cccs1	.	.	1%[60.1 µM]	.	.	.	.	.
c1ccc2c(c1)sc[n+]2CCC1CCCCC1	.	3%	13%	17%	.	.	.	.
O=C(O)c1ccc(COc2ccc3ccccc3c2/C=C2/NC(=O)N(Cc3ccc(F)cc3)C2=O)cc1	79µM*	?	?	-4%	32µM*	22µM*	?	?	Pol kappa inh-2=38*
COc1cc(/C=C2/C(=N)N3N=C(CC(=O)N4CCOCC4)SC3=NC2=O)ccc1OC(C)c1ccccc1 (stereo unspecified)	-4%	-8%	-18%	?	?	30%	.	.
O=C1Nc2ccccc2/C1=N/N=C/c1ccc(-c2ccc([N+](=O)[O-])cc2)o1	-36%[57.1 µM]	-9%	6%	31%	?	-19%	?	.
Cc1ccccc1NC(=O)CSc1ccsc1[N+](=O)[O-]	50µM*	?	35µM*	11µM*	2.8µM*	20µM*	19*	17*
O=C(COC(=O)c1ccc(F)cc1Cl)NCc1ccco1	-12%[11.6 µM]	5%	?	22µM*	40µM*	.	60*	?
Cc1cc[n+](-c2[nH]c(=O)sc2/C=N/N=C(\[O-])c2ccncc2)cc1	0%[11.6 µM]	-27%	?	40µM*	79µM*	?	53*	76*
O=C(O)c1cccc(NC(=S)N/N=C/c2ccccc2OCc2cccc(Br)c2)c1	?	8%	-11%	?	20µM*	-19%	?	48*
CC(=O)c1ccc(NC(=O)CSc2nnc3c(n2)[nH]c2ccccc23)cc1	.	?	3%	-18%	45µM*	8.9µM*	?	?	Pol kappa inh-2=47*
O=C(N=Nc1c(O)[nH]c2ccc([N+](=O)[O-])cc12)c1ccccc1[N+](=O)[O-]	-11%	-12%	-9%	17%	-7%	-5%	.	.
CC(=O)Nc1ccc(/C=C2\C=Cc3ccccc32)cc1	.	0%	-4%	-1%	.	.	.	.
COc1c(-c2ccc(O)c(O)c2)oc2cc(O)cc(O)c2c1=O	32µM*	25µM*	14µM*	?	8.9µM*	4.5µM*	42*	24*
